Source: PubChem BioAssay (EPA / NIEHS)
Activity calls are given as the source filed them. How the source made its calls: active means hit-call score of the fitted dose curve at least 0.9, where 1 is the maximum; inactive means score below 0.9.

Biological target: Transcriptional activator Myb (Homo sapiens) (UniProt P10242)
Assay: ATG_Myb_CIS: Attagene CIS-FACTORIAL HepG2 Assay for human Myeloblastosis (Myb) Proto-Oncogene Transcription Factor (AID 2282986)
Settings: HepG2 Attagene CIS-FACTORIAL Myb reporter transcription; actives raise or lower the signal
Experimental: ATG_CIS is a cell-based, multiplexed-readout assay that uses HepG2, a human liver cell line, with measurements taken at 24 hours after chemical dosing in a 24-well plate.ATG_Myb_CIS is one of 52 assay component(s) measured or calculated from the ATG_CIS assay. It is designed to make measurements of mRNA induction, a form of inducible reporter, as detected with fluorescence intensity signals by Reverse transcription polymerase chain reaction (RT-PCR) and Capillary electrophoresis technology.Data from the assay component ATG_Myb_CIS was analyzed into 1 assay endpoint. This assay endpoint, ATG_Myb_CIS, was analyzed with bidirectional fitting relative to DMSO as the negative control and baseline of activity. Using a type of inducible reporter, measures of mRNA for gain or loss-of-signal activity can be used to understand the reporter gene at the transcription factor-level as they relate to the gene MYB. Furthermore, this assay endpoint can be referred to as a primary readout, because this assay has produced multiple assay endpoints where this one serves a reporter gene function. To generalize the intended target to other relatable targets, this assay endpoint is annotated to the dna binding intended target family, where the subfamily is MYB proteins.
Human liver HepG2 cells are transiently transfected with multiple reporter transcription units (MRTUs) in 6-well plates using FuGene 6 reagent (Roche; 3 ml FuGene/1 mg DNA). The MRTU constructs are regulated by a cis-regulating element (promoter). […] A major difference between the CIS and TRANS system is that in CIS activities of endogenous TFs are measured, whereas the TRANS assay evaluates changes in activities of exogenous, chimeric NR-Gal4 proteins. […] At the end of 24 hour incubation, total RNA was isolated using TriZol reagent (Invitrogen). The isolated RNA is then reverse-transcribed using oligo(dT) primer and Mo-MLV reverse transcriptase (Invitrogen) with DNAse I (Ambion) treatment for 30 min. The one-tenth of the produced cDNA was amplified by PCR using Taq DNA polymerase (Invitrogen) and two reporter sequence-specific primers. The PCR products were fluorescently labeled by primer extension with 6-arboxyfluorescein (6-FAM) 5'-labeled reporter sequence-specific primer (2 min at 95 C, 20 s at 68 C and 10 min at 72 C) and these products were digested with 5U of HpaI (New England Biolabs) for 2h at 37 C. The fragments were purified using Qiaquick PCR columns (Qiagen), analyzed on an ABI 3130xL genetic analyzer (Applied Biosystems) with peak positions identified by using a set of X-rhodamine (ROX)-labeled MapMarker1000 molecular weight standards (BioVentures). The raw capillary electrophoresis data was processed using Attagraph software (Attagene).

Chain of Transcriptional activator Myb (Homo sapiens) (P10242 whole entry, looked up): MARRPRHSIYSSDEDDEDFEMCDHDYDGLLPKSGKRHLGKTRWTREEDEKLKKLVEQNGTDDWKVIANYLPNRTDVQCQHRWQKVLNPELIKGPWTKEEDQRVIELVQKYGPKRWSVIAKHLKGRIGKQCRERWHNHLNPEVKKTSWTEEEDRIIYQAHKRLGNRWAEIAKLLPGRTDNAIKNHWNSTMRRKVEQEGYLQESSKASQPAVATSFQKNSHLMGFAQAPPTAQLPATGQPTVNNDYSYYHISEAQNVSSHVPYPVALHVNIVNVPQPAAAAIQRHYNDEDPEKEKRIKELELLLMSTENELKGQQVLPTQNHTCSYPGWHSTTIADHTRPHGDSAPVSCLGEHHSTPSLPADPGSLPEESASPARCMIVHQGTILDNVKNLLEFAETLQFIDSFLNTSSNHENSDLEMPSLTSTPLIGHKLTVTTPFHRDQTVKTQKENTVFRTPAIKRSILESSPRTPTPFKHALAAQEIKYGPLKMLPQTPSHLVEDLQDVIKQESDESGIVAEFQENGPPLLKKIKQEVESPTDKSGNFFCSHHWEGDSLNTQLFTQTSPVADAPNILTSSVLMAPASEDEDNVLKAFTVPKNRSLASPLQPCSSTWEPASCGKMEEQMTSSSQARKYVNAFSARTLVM

Structure (SMILES)	outcome	AC50
CCNP(=S)(OC)O/C(C)=C/C(=O)OC(C)C (stereo not given)	inactive	
CSC(=O)c1c(C(F)F)nc(C(F)(F)F)c(C(=O)SC)c1CC(C)C	inactive	
CCCCC(C#N)(Cn1cncn1)c1ccc(Cl)cc1 (stereo not given)	inactive	
CNC(=O)N(C)c1nnc(C(C)(C)C)s1	inactive	
CO/N=C(/C1=NOCCO1)c1ccccc1Oc1ncnc(Oc2ccccc2Cl)c1F	inactive	
CCNC(=O)NC(=O)C(C#N)=NOC	inactive	
CCCCC(O)(Cn1cncn1)c1ccc(Cl)cc1Cl (stereo not given)	inactive	
CC(C)C1(C)N=C(c2ncccc2C(=O)O)NC1=O (stereo not given)	inactive	
COP(=S)(OC)Oc1ccc([N+](=O)[O-])c(C)c1	inactive	
CN/C(=N\[N+](=O)[O-])NCc1cnc(Cl)s1	inactive	
CS(=O)(=O)c1ccc(C(=O)C2C(=O)CCCC2=O)c([N+](=O)[O-])c1	inactive	
N#Cc1c(Cl)cccc1Cl	inactive	
COC(=O)NS(=O)(=O)c1ccc(N)cc1	inactive	
CC1(C)CCC(=Cc2ccc(Cl)cc2)C1(O)Cn1cncn1 (stereo not given)	inactive	
CCCC(=NOCC)C1=C(O)CC(CC(C)SCC)CC1=O (stereo not given)	inactive	
CCOc1cc(C(C)(C)C)ccc1C1COC(c2c(F)cccc2F)=N1 (stereo not given)	inactive	
Nc1cnn(-c2ccccc2)c(=O)c1Cl	inactive	
O=C(Nc1ccccc1-c1ccc(Cl)cc1)c1cccnc1Cl	inactive	
CCCN(CC)CC1COC2(CCC(C(C)(C)C)CC2)O1 (stereo not given)	inactive	
COCC(C)N(C(=O)CCl)c1c(C)csc1C (stereo not given)	inactive	

Structure (SMILES)	outcome	AC50
COc1ccc(-c2ccccc2)cc1NNC(=O)OC(C)C	inactive	
Cc1ccc(N=CN(C)C=Nc2ccc(C)cc2C)c(C)c1	inactive	
Cc1cnc(C2=NC(C)(C(C)C)C(=O)N2)c(C(=O)O)c1 (stereo not given)	inactive	
COc1cc(OC)nc(NC(=O)NS(=O)(=O)c2ncccc2OCC(F)(F)F)n1	inactive	
CCOc1nc(F)cc2nc(S(=O)(=O)Nc3c(Cl)cccc3Cl)nn12		0.0229 µM (active)
CC(C)=CC1C(C(=O)OCc2coc(Cc3ccccc3)c2)C1(C)C (stereo not given)	inactive	
OC(c1ccc(Cl)cc1)(c1ccc(Cl)cc1)C(Cl)(Cl)Cl	inactive	
CC(C)(C)C(=O)C(Oc1ccc(Cl)cc1)n1cncn1 (stereo not given)	inactive	
COP(=S)(OC)SCn1nnc2ccccc2c1=O	inactive	
COc1cc(Cl)c(OC)cc1Cl	inactive	
Cn1c(-c2ccccc2)cc(-c2ccccc2)[n+]1C	inactive	
Clc1nc(Cl)nc(Nc2ccccc2Cl)n1	inactive	
CCOP(=S)(OCC)Oc1nc(Cl)n(C(C)C)n1	inactive	
CCOc1nc(C(Cl)(Cl)Cl)ns1	inactive	
Cc1cc(C)nc(Nc2ccccc2)n1	inactive	
Nc1c(Cl)c(F)nc(OCC(=O)O)c1Cl	inactive	
Clc1cccc(C(Cl)(Cl)Cl)n1	inactive	
Cc1c(COC(=O)[C@@H]2[C@H](/C=C(\Cl)C(F)(F)F)C2(C)C)cccc1-c1ccccc1	inactive	
O=c1n(Cl)c(=O)n(Cl)c(=O)n1Cl	inactive	
CCSC(=O)N1CCCCCC1	inactive	
